Bioassay records (PubChem BioAssay)
CHRM1 PAM = human M1 muscarinic receptor positive allosteric modulators, primary screen, CHO-K1 cells, Fluo-8 calcium fluorescence, 1536-well; Muscarinic acetylcholine receptor M1 (Homo sapiens), P11229; CHO-K1 hM1, ACh EC20; 0% = ACh EC20, 100% = maximal ACh; activation, % at 3 µM; actives 0.088% (n = 360,000); AID 588819, 2011; in the data active = activation above about 19%, passing the limit was not always enough
Target sequence (P11229 whole entry, looked up): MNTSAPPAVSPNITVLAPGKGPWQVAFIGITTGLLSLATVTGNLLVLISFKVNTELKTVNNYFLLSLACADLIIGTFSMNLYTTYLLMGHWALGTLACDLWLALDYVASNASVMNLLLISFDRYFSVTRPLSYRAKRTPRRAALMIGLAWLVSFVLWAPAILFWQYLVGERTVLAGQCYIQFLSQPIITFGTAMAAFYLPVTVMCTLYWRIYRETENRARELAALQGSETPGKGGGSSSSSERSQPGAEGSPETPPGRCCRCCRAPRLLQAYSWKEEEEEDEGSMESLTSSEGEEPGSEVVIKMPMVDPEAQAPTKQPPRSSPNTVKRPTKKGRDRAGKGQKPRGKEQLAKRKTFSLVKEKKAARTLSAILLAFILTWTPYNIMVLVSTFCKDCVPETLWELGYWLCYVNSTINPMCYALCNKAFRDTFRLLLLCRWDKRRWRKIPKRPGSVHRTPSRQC
CHO-K1 Ca antag = counter-screen for M1 antagonists: effect in parental CHO-K1 cells. ATP-induced calcium, Fluo-8 fluorescence. inhibition, % at 3 µM. actives 0.6% (n = 360,000). AID 602250;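 active = inhibition above a per-plate cutoff, the plate's mean sample inhibition plus 3 SD, cut at about 24% in these data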
M1 ag = human M1 muscarinic receptor agonists, primary screen, Fluo-8 calcium fluorescence, CHO-K1 cells, HTS; actives 0.33% (n = 360,000); activation, % at 3 µM; AID 588814, 2011; CHO-K1 hM1, agonist mode; 0% DMSO, 100% acetylcholine EC100;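 active = activation above the run's mean compound activation plus 3 SD, cut at about 16% in these data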;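 note: peak over basal fluorescence ratio within a 140 s kinetic read after compound addition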
CHRM1 antagonist = human M1 muscarinic receptor antagonists, primary screen, CHO-K1 cells, Fluo-8 calcium fluorescence, 1536-well; Muscarinic acetylcholine receptor M1 (Homo sapiens), P11229; CHO-K1 hM1, ACh EC80 antagonist; inhibition, % at 3 µM; actives 1.3% (n = 360,000);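 active = percent inhibition above its own plate's cutoff, namely the mean of that plate's compound wells plus 3 SD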;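 note: peak over basal fluorescence ratio during 140 s after agonist addition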
CHO-K1 Ca ag = counter-screen for M1 agonists: effect in parental CHO-K1 cells; activation, % at 3 µM; actives 0.48% (n = 360,000); AID 602248, 2012; Fluo-8 calcium fluorescence; scaled to maximal ATP response, vehicle zero; in the data active = activation above about 15%;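 note: untransfected CHO-K1 host cells lacking M1 receptor as counterscreen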
M1 PAM parental = nonselective calcium activators in parental CHO-K1 cells, primary screen, counter-screen for M1 PAM project, cell-based, Fluo-8 calcium fluorescence, full deck, 1536-well. ATP EC20; 0% at ATP EC20, 100% at ATP max. activation, % at 3 µM. actives 0.02% (n = 360,000). AID 602247, 2012;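 active = activation above the run cutoff, the mean activation of all test compounds plus 3 SD, cut at about 40% in these data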;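 note: peak over basal fluorescence ratio in a 140 s read after ATP addition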
Large screens that a line does not name were inactive. In the library only some 2.3% were active in any assay of this set; here they are far more common.

CN(C)C(=O)CCc1ccc2c3c([nH]c2c1)[C@]1(C)[C@@H](C(=O)N2CCOCC2)C[C@H](CC(=O)NCCN2CCOCC2)C(=O)N1CC3	CHO-K1 Ca antag 24
CCOC(=O)C1CCCN(C/C(O)=C(\C#N)c2nc(-c3ccc(Cl)cc3)cs2)C1 (configuration not stated)	M1 ag 25
CC(NC(=O)C1CCN(S(=O)(=O)c2cc([N+](=O)[O-])ccc2Cl)CC1)c1ccccc1 (configuration not stated)	none
CCCCNc1c(-c2cccc(-c3ccc(OC)cc3)c2)nc2cc(C)ccn12	CHRM1 antagonist 62
COc1ccccc1NC(=O)c1ccc(NC(=O)CSc2ncn[nH]2)cc1	none
CC1(C)CC(=O)C=C(Nc2ccc(C(=O)O)cc2)C1	none
COc1cc(OC)c(-c2nc3ccccc3s2)cc1OC	none
O=C(Nc1ccc(N2CCN(C(=O)c3ccccc3)CC2)c(Cl)c1)c1ccco1	none
CCCc1cc(=O)oc2cc(OC(C)C(=O)NCC3CCC(C(=O)O)CC3)ccc12 (configuration not stated)	CHO-K1 Ca antag 27
CC(C)N1CC2(CC(c3ccc(Cl)cc3Cl)=NO2)CN1C(=O)c1ccc(C(C)(C)C)cc1 (configuration not stated)	none
Cc1c(S(=O)(=O)N2CCN(c3ccc(F)cc3)CC2)c(=O)n(C)c(=O)n1C	none
CN1/C(=C\C=C2/SC(=S)NC2=O)C(C)(C)c2ccccc21	CHO-K1 Ca antag 59, M1 ag 57, CHRM1 antagonist 62, CHO-K1 Ca ag 72
CCCC[n+]1ccn(-c2nc3ccccc3nc2[N-]S(=O)(=O)c2ccccc2)c1	M1 ag 19.1
CCc1nc2ccc(C(=O)N3CCN(C)CC3)cn2c1N(C)CCCc1ccccc1	CHRM1 antagonist 33
CC1Sc2ccc(S(=O)(=O)N3CCC(C(=O)NCCc4ccccc4)CC3)cc2NC1=O (configuration not stated)	none
O=C(Nc1nc(-c2ccccc2)cs1)c1ccc2c(=O)n3c(nc2c1)CCCCC3	CHRM1 antagonist 33.3
O=C(Nc1cccc([N+](=O)[O-])c1)c1cc2ccccc2cc1O	CHO-K1 Ca ag 16.3
CCn1c(P(C)(=O)O)nc2cc(NC(=O)c3ccccc3Cl)ccc21	CHO-K1 Ca antag 24.2
Cc1c(CN2CCCCC2)c(O)n(CCCO)c(=O)c1C#N	CHRM1 antagonist 36.1
CN(C)S(=O)(=O)n1cc(/C=C(\NC(=O)c2ccccc2F)C(=O)N2CCCCC2)c2ccccc21	none
COc1ccc(-n2c(SCc3ccc([N+](=O)[O-])cc3)nnc2-c2ccccc2)cc1	CHO-K1 Ca ag 16
CC(C)c1ccc(NC(=O)c2cc(S(=O)(=O)N3CCCC3)c[nH]2)cc1	CHRM1 antagonist 35
c1ccc(C(CN2CCCCC2)Oc2ccccn2)cc1 (configuration not stated)	CHRM1 antagonist 83
COc1cc2c(cc1OC)CN(CC(=O)Nc1ccc(S(=O)(=O)N3CCCC3)cc1)CC2	none
COCC(C)NC(C(=O)Nc1ccc(Cl)c([N+](=O)[O-])c1)c1ccccc1 (configuration not stated)	CHRM1 PAM 30.8
Cc1ccsc1C(=O)NNC(=O)Nc1ccc(Cl)c(Cl)c1	CHO-K1 Ca antag 29
Nc1cc(S(=O)(=O)Nc2ccc(Cl)cc2)ccc1N1CCOCC1	CHRM1 antagonist 39
CCc1ccccc1NC(=O)CNC(=O)c1cc(C2CC2)nn1-c1ccccc1	none
N=C1/C(=C\c2coc3ccc(O)cc3c2=O)C(=O)N=C2SC=CN12	M1 ag 25.3, CHO-K1 Ca ag 33.0
Cc1cc(NC(c2cccnc2)c2ccc3cccnc3c2O)no1 (configuration not stated)	none
CC(Oc1ccc(Br)cc1)C(=O)Nc1ccc(S(=O)(=O)N(C)C2CCN(C)CC2)cc1 (configuration not stated)	CHO-K1 Ca antag 57.4, M1 ag 54.9, CHRM1 antagonist 67.0, CHO-K1 Ca ag 54.9
CCCCNC(=O)c1[nH]c(=O)cnc1-c1ccccc1	none
CC1CCC(C(C)C)C(OCC(O)CNC(C)C)C1 (configuration not stated)	none
CCOC(=O)Nc1ccc2c(c1)N(C(=O)CCN1CCOCC1)c1ccccc1S2=O (configuration not stated)	CHRM1 antagonist 78.0
CCC(c1nnnn1-c1c(C)cccc1C)N1CCN(c2ccccn2)CC1 (configuration not stated)	none (no result: CHRM1 PAM, M1 ag, CHRM1 antagonist)
CC(=O)c1ccc(N2CCN(C(=S)Nc3ccc(Oc4ccccc4)cc3)CC2)cc1	CHRM1 antagonist 35.0
O=C(c1ccc(Oc2cc(Cl)cc(Cl)c2)o1)N1CCCCC1	none
CC(=O)NN1C(=O)/C(=C\c2ccc(Br)o2)SC1=S	none
CCOC(=O)C1=C(C)N(c2ccc(OCC)cc2)C(=O)/C1=C\c1ccco1	none
CCC1Oc2ccccc2N(CC(=O)Nc2ccccc2OC)C1=O (configuration not stated)	CHO-K1 Ca antag 23.7
O=C(Nc1cc(=O)c2ccccc2o1)N1CCOCC1	CHRM1 antagonist 31
CCOC(=O)c1ccc(CNCc2ccccc2)cc1	CHRM1 antagonist 52
CC(=O)Nc1ccc(C(=O)N2CCCCC2c2cc(C(=O)NCc3ccc(F)cc3)no2)cc1 (configuration not stated)	none
Cc1cc(C)c(OCC(=O)Nc2ccccc2N2CCOCC2)c(C)c1	M1 ag 18, CHO-K1 Ca ag 17
c1ccc2c(c1)OC(CCCN1CCCCC1)c1ccccc1S2 (configuration not stated)	CHRM1 antagonist 46.0
COc1ccc(C(=O)NCCCn2cccn2)cc1OC1CCN(C(C)=O)CC1	none
COc1ccccc1CN1CCC(CNS(=O)(=O)c2cc(-c3cc(C)no3)ccc2C)CC1	CHRM1 antagonist 66
Cn1c(=O)oc2cc(S(=O)(=O)NCCC(=O)N3CCN(c4ccccc4F)CC3)ccc21	none
C[C@@H]1CN([C@H](C)CO)C(=O)CCCn2cc(nn2)CO[C@H]1CN(C)S(=O)(=O)c1cccs1	CHO-K1 Ca antag 32
COc1ccc(NC(=O)CSc2nc(N)c(NC(=O)c3ccccc3F)c(=O)[nH]2)cc1	none
CC1CCN(C(=O)c2ncn3c2c(=O)[nH]c2cccnc23)CC1	none
CCN=C(Nc1ccc2c(c1)OCO2)SC1CC(=O)N(c2ccc(OC)cc2)C1=O (configuration not stated)	CHRM1 antagonist 27
COC(=O)[C@@]12CCCCN1[C@H](c1ccc(-c3ccc(F)cc3)cc1)[C@@H]1C(=O)N(C)C(=O)[C@@H]12	none
CC(C)C[C@@H]1CN=C(N)N1C[C@@H]1CCCN1C[C@H](C)N1C[C@@H](Cc2ccccc2)N(CCc2ccc(Cl)c(Cl)c2)C1=N	none
COc1ccc(/C=C/c2cc(C(=O)O)c3ccccc3n2)cc1	CHO-K1 Ca ag 21.3
C[C@@H]1CN([C@@H](C)CO)C(=O)CCCn2nncc2CO[C@@H]1CN(C)C(=O)Nc1cccc(C(F)(F)F)c1	CHO-K1 Ca antag 26
